From PubChem BioAssay AID2284076 (EPA ToxCast)
The source made the active and inactive calls. Rule for the calls: active = hit-call score of the fitted dose curve at least 0.9, where 1 is the maximum; inactive = score below 0.9.

Target: human EphA1 Receptor Tyrosine Kinase, EPHA1 (gene 2041) (UniProt P21709)
Assay: ERF_FR_ENZ_hEPHA1: Eurofins (ERF) Enzymatic Radiometric [Km ATP] KinaseProfiler LeadHunter Assay for human EphA1 Receptor Tyrosine Kinase
Description: ERF_FR_ENZ_hEPHA1 is a biochemical, single-readout assay that uses extracted gene-proteins in a cell-free assay. Measurements were taken 0.5 hour after chemical dosing in a 96-well plate. See EphA1 Human RTK Kinase Enzymatic HTRF Assay [Km ATP], Cerep.ERF_FR_ENZ_hEPHA1 is an assay component calculated from the ERF_FR_ENZ_hEPHA1 assay. It is designed to measure enzyme activity using a type of enzyme reporter as detected by fluorescence intensity with HTRF technology.Data from the assay component ERF_FR_ENZ_hEPHA1 was analyzed at the assay endpoint, ERF_FR_ENZ_hEPHA1, in the positive analysis fitting direction relative to DMSO as the negative control and baseline of activity. Using a type of enzyme reporter, loss-of-signal activity can be used to understand changes in enzymatic activity as they relate to gene EPHA1. To generalize the intended target to other relatable targets, this assay endpoint is annotated to the kinase intended target family, where the subfamily is receptor tyrosine kinase.
EphA1 (h) is incubated with 8 mM MOPS pH 7.0, 0.2 mM EDTA, 250 uM […], 10 mM MgAcetate and [gamma-33P]-ATP (specific activity and concentration as required). The reaction is initiated by the addition of the Mg/ATP mix. After incubation for 40 minutes at room temperature, the reaction is stopped by the addition of phosphoric acid to a concentration of 0.5%. […]

Chain of human EphA1 Receptor Tyrosine Kinase, EPHA1 (gene 2041) (P21709 whole entry, looked up): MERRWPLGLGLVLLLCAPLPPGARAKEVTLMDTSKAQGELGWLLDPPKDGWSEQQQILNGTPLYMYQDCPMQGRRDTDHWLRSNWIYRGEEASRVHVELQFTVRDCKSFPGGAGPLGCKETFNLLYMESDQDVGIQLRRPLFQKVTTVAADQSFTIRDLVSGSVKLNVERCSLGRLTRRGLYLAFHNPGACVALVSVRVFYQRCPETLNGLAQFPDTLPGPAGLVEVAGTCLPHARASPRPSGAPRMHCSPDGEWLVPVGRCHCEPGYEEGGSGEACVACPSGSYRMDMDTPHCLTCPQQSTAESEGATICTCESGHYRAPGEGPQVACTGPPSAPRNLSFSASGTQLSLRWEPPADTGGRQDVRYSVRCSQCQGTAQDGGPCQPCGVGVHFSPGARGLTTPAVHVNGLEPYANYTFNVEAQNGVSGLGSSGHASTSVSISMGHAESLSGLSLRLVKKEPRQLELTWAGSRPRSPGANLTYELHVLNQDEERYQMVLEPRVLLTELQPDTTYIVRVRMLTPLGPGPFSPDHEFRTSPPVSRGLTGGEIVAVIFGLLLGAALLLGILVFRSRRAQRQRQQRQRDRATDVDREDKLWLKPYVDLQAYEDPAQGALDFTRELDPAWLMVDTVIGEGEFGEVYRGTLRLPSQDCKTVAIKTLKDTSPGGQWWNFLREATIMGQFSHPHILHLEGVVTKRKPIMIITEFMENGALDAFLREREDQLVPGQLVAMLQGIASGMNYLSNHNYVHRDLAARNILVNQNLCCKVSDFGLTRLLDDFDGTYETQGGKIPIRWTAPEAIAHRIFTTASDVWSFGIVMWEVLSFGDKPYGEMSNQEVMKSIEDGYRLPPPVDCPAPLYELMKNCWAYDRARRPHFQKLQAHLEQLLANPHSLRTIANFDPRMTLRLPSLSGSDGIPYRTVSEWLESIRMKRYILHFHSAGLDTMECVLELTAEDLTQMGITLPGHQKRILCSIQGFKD

Compound	outcome
O=C(/C=C/c1ccc(O)cc1)CC(=O)/C=C/c1ccc(O)cc1	inactive
